Laboratory results taken from PubChem BioAssay (NCI).
This is part of a sample that, as a whole, favours compounds with a hit. Of some 83,000 tested, about 20% had one in any assay.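 Method: cells in 96-well plates; compound added at one concentration; 48 h incubation; percent growth measured; values under 10 scored active.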 Unmarked numbers belong to inactive results. Activity calls are given as the source filed them.

What follows are compounds tested on CAKI-1 renal (assay: NCI-60 one-dose screen, 48 h (100 = growth as untreated, 0 = no growth, -100 = all killed)). Details: 10 µM unless noted.
With `CCOC(=O)C(C(C)=O)c1nc2sc3cc(Cl)ccc3n2c(=N)c1C#N` (stereo unspecified) the growth was 91.6%. Compound `COc1ccc(-c2c(-c3cc(OC)c(OC)c(OC)c3)noc2N)cc1` has a growth of 28.2%. With `COc1ccc(-c2cc(C(=O)Nc3nc4cc(C)c(C)cc4s3)nc3cc(-c4ccccc4)nn23)cc1OC` the growth was 91.3%. In the case of `COc1ccc(-c2cc(Cc3cccs3)c(=O)n(Cn3ccc4ccccc43)n2)cc1`, the growth was 95.7%. For `COc1ccc(-c2cc(Cc3cccs3)c(=O)n(Cn3cncn3)n2)cc1`, the growth was 98.3%. For `Cn1c(=O)c2c(nc(Br)n2CCC(=O)Nc2ccc(F)cc2)n(C)c1=O`, the growth was 93.7%. Compound `COc1ccc(/C=C/C(=O)Nc2cccnc2Nc2ccc(F)cc2)cc1` has a growth of 86.5%. Compound `O=C1NCC(Nc2ccc(Br)cc2Cl)C(=O)N1` (stereo unspecified) has a growth of 91.8%. In the case of `Cc1cc(C)c2c(c1)N1OC(C2)C[C@H]1/C=C/c1ccccc1` (stereo partly specified), the growth was 85.6%. `Cc1cc(=O)n2n1-c1ccc(Cl)cc1NC(=O)C2` showed a growth of 88.4%. `CC[C@H](C)C(=O)O[C@H]1C[C@@H](C)C=C2C=C[C@H](C)[C@H](CC[C@@H]3C[C@@H](O)CC(=O)O3)[C@H]21` was tested, and the growth was 20.7%. Work on `O=C1NCN(c2ccccc2)C12CCN(CCCC(c1ccc(F)cc1)c1ccc(F)cc1)CC2` yielded a growth of 76.8%. With `N#Cc1cnc2cc(OC[C@H](O)CO)c(NC(=O)CC3CSSC3)cc2c1Nc1ccc(OCc2cccc(F)c2)c(Cl)c1` the growth was 70.1%. With `COc1cc(C2CC(=O)Nc3c2cc(Br)c2ccccc32)cc(Br)c1OC` (stereo unspecified) the growth was 3.19% (active). Compound `COC(=O)CCC1=C(C)/C(=C/c2[nH]c(-c3ccc[nH]3)cc2OC)N=C1C` has a growth of 11.1%.

What follows are compounds tested on A498 renal in the same assay as above. Details: 10 µM unless noted.
`O=[N+]([O-])c1ccc(N/N=C/c2c(O)ccc3ccccc23)nc1` showed a growth of 111%. `COc1cc(/C=C/c2nnc(-c3cc(-c4ccccc4)n[nH]3)o2)cc(OC)c1OC` was tested, and the growth was 105%. With `COc1cc2c(-c3nc4cc(Cl)c(F)cc4s3)cc(=O)oc2c(C)c1OC` the growth was 8.7% (active). `COc1cccc(-c2nnc(N)o2)c1` gave a growth of 97.8%. Work on `CSc1nc2c(c(=O)n1C)C(c1ccccc1)C1=C(N2)/C(=C/c2ccccc2)CCC1` (stereo unspecified) yielded a growth of 81.4%. `CCCCCCC/C(=N\N=C(N)N)c1ccc(O)cc1` was tested, and the growth was 46.6%. `CCOC(=O)c1c(NC(=O)C2CCCCC2C(=O)O)sc2c1CCCC2` (stereo unspecified) gave a growth of 109%. With `C[N+]1(CCC[N+]2(C)C[C@@H]3[C@H](C2)[C@@H]2C=C[C@H]3C2)CCOCC1` (stereo partly specified) the growth was 103%. `O=C(CCc1nnc(SCc2ccccc2)s1)c1nc2ccccc2[nH]1` gave a growth of 72.7%. With `c1csc([C@@H]2C[C@@H]3Cc4ccc5ccccc5c4N2O3)c1` the growth was 79.8%. With `O=C1/C(=C/c2ccc([N+](=O)[O-])s2)Oc2ccc(Br)cc21` the growth was -32.8% (active). `CCCCCCC(C)(O)c1ccccc1` (stereo unspecified) showed a growth of 145%. For `CCOC(Cc1c(N)[nH]c(=S)[nH]c1=O)OCC`, the growth was 104%. `CCN1C2=C(SC(=S)C1=C1SC(C(=O)OC)=C(C(=O)OC)S1)SC(=Nc1ccc(OC)cc1)C2=O` showed a growth of 46%. Compound `CCOc1nc(-c2ccccc2)cc2c(O)c(-c3nnco3)[nH]c(=O)c12` has a growth of 45.3%. `COc1cccc2c1O/C(=C\c1c([N+](=O)[O-])ncn1C)C2=O` gave a growth of 100%. Compound `CCCc1cc(=O)n2c(C(=O)Nc3ccccc3OC)c(C(=O)Nc3ccc(F)cc3)sc2n1` has a growth of 90% [30 µM]. `C=Cc1nn2c(CCC(=O)c3nc4ccccc4[nH]3)nnc2s1` was tested, and the growth was 135%. In the case of `CCOC(=O)C(C(C)=O)c1nc2sc3cc(Cl)ccc3n2c(=N)c1C#N` (stereo unspecified), the growth was 101%. Compound `COc1ccc2nccc(/C=C/c3ccnc4ccc(OC)cc34)c2c1` has a growth of 87.9%. `COc1ccc(-c2c(-c3cc(OC)c(OC)c(OC)c3)noc2N)cc1` was tested, and the growth was 22.8%. Work on `COc1ccc(-c2cc(C(=O)Nc3nc4cc(C)c(C)cc4s3)nc3cc(-c4ccccc4)nn23)cc1OC` yielded a growth of 129%. For `COc1ccc(-c2cc(Cc3cccs3)c(=O)n(Cn3ccc4ccccc43)n2)cc1`, the growth was 98.9%. With `COc1ccc(-c2cc(Cc3cccs3)c(=O)n(Cn3cncn3)n2)cc1` the growth was 83.5%. Compound `Cn1c(=O)c2c(nc(Br)n2CCC(=O)Nc2ccc(F)cc2)n(C)c1=O` has a growth of 98.2%. Compound `O=C1NCC(Nc2ccc(Br)cc2Cl)C(=O)N1` (stereo unspecified) has a growth of 117%. `CC/C=C\C=C/C(=O)N/C=C/CC1Cc2cccc(O)c2C(=O)O1` (stereo unspecified) gave a growth of 47.9%. `Cc1cc(C)c2c(c1)N1OC(C2)C[C@H]1/C=C/c1ccccc1` (stereo partly specified) gave a growth of 99.9%. With `Cc1cc(=O)n2n1-c1ccc(Cl)cc1NC(=O)C2` the growth was 119%. For `CC[C@H](C)C(=O)O[C@H]1C[C@@H](C)C=C2C=C[C@H](C)[C@H](CC[C@@H]3C[C@@H](O)CC(=O)O3)[C@H]21`, the growth was -27.9% (active). With `O=C1/C(=C/c2ccc([N+](=O)[O-])o2)Oc2ccc(Br)cc21` the growth was 113%. `O=C1NCN(c2ccccc2)C12CCN(CCCC(c1ccc(F)cc1)c1ccc(F)cc1)CC2` gave a growth of 57.7%. `N#Cc1cnc2cc(OC[C@H](O)CO)c(NC(=O)CC3CSSC3)cc2c1Nc1ccc(OCc2cccc(F)c2)c(Cl)c1` was tested, and the growth was -71.5% (active). Work on `COc1ccc(OC)c2c1[nH]c(=O)c1c3ccccc3cn21` yielded a growth of 51.1%. For `COc1cc(C2CC(=O)Nc3c2cc(Br)c2ccccc32)cc(Br)c1OC` (stereo unspecified), the growth was -2.63% (active). Work on `COC(=O)CCC1=C(C)/C(=C/c2[nH]c(-c3ccc[nH]3)cc2OC)N=C1C` yielded a growth of 66.8%.
